# In PMC7862700, “An all-to-all approach to the identification of sequence-specific readers for epigenetic DNA modifications on cytosine”:
# Key:
# Experiment in all cases: DAPPL (digital affinity profiling via proximity ligation, sequencing); 10 mM Tris-HCl pH 7.5, 50 mM NaCl, 1 mM DTT, 4% glycerol, room temperature, 30 min; GST-TFs on glutathione beads, 16-mer random dsDNA library, 0.1% formaldehyde crosslink after washing; high values mean tight binding
# FLI1 = target: T1, FLI1 (Homo sapiens, UniProt Q01543 1-452); details: protein: recombinant; tags: N-terminal GST; dsDNA, one strand shown
# T1 sequence: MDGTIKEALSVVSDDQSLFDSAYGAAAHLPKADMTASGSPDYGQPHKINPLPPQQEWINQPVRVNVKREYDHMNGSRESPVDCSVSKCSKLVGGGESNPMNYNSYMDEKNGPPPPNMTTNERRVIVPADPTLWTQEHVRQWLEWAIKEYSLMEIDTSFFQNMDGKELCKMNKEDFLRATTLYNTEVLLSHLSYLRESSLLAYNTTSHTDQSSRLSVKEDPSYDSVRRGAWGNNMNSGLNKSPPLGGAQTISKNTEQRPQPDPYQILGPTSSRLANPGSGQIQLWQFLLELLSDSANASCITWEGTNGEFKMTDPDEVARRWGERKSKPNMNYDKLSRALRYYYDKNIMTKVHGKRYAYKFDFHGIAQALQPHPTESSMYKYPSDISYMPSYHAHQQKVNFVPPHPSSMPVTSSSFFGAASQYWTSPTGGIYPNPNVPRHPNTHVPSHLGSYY
# How it was run: (§1)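 Pools of DNA-barcoded human transcription factors, expressed in yeast as GST fusions on glutathione beads and combined with a tag-only sample, were incubated with 200 nmole of a 16-mer random double-stranded DNA library. Incubation took 30 min at room temperature in Tris/NaCl/DTT/glycerol buffer and was followed by washing, 0.1% formaldehyde crosslinking, proximity ligation (BsaI/T4 ligase, 1 h, 37 °C), PCR amplification and sequencing on an Illumina NextSeq500. Binding signal is the ratio of a hexamer's read frequency for a factor to its frequency for the tag-only sample.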
# ELK1 = target: T2, ELK1 (Homo sapiens, UniProt P19419 1-428); details: protein: recombinant; tags: N-terminal GST; dsDNA, one strand shown
# T2 sequence: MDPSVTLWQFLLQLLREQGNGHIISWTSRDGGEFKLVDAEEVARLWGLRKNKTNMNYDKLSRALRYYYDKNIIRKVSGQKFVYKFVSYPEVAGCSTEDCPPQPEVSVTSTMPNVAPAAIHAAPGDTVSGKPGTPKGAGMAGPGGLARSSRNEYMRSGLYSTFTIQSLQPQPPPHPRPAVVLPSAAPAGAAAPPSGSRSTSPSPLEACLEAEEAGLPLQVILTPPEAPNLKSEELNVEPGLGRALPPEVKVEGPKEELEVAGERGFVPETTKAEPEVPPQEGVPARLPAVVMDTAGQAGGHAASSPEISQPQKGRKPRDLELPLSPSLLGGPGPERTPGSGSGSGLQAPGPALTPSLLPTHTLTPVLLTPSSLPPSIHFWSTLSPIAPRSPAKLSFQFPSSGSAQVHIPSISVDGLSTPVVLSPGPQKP
# How it was run: as §1
# GABPA = target: T3, GABPA (Homo sapiens, UniProt Q06546 1-454); details: protein: recombinant; tags: N-terminal GST; dsDNA, one strand shown
# T3 sequence: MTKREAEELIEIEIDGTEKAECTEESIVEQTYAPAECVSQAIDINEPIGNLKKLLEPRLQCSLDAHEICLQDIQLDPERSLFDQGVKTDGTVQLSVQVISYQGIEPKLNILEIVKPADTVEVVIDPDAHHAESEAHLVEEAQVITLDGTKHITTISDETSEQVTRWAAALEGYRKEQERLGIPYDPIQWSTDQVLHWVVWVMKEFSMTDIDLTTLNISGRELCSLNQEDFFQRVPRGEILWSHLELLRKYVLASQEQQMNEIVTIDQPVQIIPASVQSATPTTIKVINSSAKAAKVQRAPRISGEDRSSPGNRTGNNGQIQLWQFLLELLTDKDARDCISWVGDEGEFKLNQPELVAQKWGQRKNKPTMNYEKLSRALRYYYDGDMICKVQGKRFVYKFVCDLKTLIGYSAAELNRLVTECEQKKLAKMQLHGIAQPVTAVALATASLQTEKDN
# How it was run: as §1
# ERG = target: T4, ERG (Homo sapiens, UniProt P11308 1-479); details: protein: recombinant; tags: N-terminal GST; dsDNA, one strand shown
# T4 sequence: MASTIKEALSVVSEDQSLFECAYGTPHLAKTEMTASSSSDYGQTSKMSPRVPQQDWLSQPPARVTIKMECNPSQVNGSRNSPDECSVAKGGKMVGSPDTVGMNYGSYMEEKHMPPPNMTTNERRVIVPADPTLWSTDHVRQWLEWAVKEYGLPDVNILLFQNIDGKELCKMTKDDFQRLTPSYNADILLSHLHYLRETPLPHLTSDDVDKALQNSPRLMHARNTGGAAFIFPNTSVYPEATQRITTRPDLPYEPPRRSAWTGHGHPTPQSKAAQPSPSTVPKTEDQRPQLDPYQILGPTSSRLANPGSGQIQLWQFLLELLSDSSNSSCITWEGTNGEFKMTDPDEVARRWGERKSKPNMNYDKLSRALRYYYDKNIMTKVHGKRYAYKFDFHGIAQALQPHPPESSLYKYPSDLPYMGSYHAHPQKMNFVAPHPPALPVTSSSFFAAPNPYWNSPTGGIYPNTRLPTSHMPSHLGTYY
# How it was run: as §1
# ELF1 = ELF1 (Homo sapiens, UniProt P32519 1-619); details: protein: recombinant; tags: N-terminal GST; dsDNA, one strand shown
# How it was run: as §1
# EHF = target: T5, EHF (Homo sapiens, UniProt Q9NZC4 1-300); details: protein: recombinant; tags: N-terminal GST; dsDNA, one strand shown
# T5 sequence: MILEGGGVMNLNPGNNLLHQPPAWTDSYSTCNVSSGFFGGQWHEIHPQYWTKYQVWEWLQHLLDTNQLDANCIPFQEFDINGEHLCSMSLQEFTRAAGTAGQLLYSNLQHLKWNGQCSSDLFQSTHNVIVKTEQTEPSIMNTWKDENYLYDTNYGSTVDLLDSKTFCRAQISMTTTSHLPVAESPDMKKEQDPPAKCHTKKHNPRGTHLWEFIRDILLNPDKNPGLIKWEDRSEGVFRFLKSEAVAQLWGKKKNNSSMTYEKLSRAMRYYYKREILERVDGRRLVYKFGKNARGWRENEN
# How it was run: as §1
# SPI1 = SPI1 (Homo sapiens, UniProt P17947 1-270); details: protein: recombinant; tags: N-terminal GST; dsDNA, one strand shown
# How it was run: as §1
# SPIB = SPIB (Homo sapiens, UniProt Q01892 1-262); details: protein: recombinant; tags: N-terminal GST; dsDNA, one strand shown
# How it was run: as §1
# ELK3 = target: T6, ELK3 (Homo sapiens, UniProt P41970 1-407); details: protein: recombinant; tags: N-terminal GST; dsDNA, one strand shown
# T6 sequence: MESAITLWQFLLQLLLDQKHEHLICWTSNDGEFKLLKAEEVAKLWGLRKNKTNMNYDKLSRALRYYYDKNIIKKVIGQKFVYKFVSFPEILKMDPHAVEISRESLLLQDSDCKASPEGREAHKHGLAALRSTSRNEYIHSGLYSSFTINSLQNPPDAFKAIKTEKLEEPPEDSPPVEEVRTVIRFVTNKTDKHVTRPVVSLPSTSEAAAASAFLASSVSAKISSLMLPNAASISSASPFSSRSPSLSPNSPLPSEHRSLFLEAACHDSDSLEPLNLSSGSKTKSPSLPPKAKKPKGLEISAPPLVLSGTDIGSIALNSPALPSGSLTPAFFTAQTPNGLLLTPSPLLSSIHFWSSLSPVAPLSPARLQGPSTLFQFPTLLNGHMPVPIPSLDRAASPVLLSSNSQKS
# How it was run: as §1
# FEV = target: T7, FEV (Homo sapiens, UniProt Q99581 1-238); details: protein: recombinant; tags: N-terminal GST; dsDNA, one strand shown
# T7 sequence: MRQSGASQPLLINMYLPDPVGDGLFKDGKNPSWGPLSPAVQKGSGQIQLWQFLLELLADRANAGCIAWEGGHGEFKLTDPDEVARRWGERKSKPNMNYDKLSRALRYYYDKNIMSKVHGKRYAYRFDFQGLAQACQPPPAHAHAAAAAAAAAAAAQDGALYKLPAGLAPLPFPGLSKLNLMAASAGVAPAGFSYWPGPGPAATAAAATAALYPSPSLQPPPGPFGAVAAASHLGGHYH
# How it was run: as §1
# ETV5 = ETV5 (Homo sapiens, UniProt P41161 1-510); details: protein: recombinant; tags: N-terminal GST; dsDNA, one strand shown
# How it was run: as §1
# HSF1 = HSF1 (Homo sapiens, UniProt Q00613 1-529); details: protein: recombinant; tags: N-terminal GST; chain copies: 3; dsDNA, one strand shown
# How it was run: as §1
# SPIC = target: T8, SPIC (Homo sapiens, UniProt Q8N5J4 1-248); details: protein: recombinant; tags: N-terminal GST; dsDNA, one strand shown
# T8 sequence: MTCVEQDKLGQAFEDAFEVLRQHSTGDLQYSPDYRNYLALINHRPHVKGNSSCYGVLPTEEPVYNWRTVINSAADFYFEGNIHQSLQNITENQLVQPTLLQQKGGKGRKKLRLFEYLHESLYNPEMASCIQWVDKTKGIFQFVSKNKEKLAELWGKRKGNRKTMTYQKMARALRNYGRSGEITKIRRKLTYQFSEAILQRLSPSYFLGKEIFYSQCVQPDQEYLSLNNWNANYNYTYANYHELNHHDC
# How it was run: as §1
# ELF4 = ELF4 (Homo sapiens, UniProt Q99607 1-663); details: protein: recombinant; tags: N-terminal GST; dsDNA, one strand shown
# How it was run: as §1
# ELK4 = target: T9, ELK4 (Homo sapiens, UniProt P28324-2 1-405); details: protein: recombinant; tags: N-terminal GST; dsDNA, one strand shown
# T9 sequence: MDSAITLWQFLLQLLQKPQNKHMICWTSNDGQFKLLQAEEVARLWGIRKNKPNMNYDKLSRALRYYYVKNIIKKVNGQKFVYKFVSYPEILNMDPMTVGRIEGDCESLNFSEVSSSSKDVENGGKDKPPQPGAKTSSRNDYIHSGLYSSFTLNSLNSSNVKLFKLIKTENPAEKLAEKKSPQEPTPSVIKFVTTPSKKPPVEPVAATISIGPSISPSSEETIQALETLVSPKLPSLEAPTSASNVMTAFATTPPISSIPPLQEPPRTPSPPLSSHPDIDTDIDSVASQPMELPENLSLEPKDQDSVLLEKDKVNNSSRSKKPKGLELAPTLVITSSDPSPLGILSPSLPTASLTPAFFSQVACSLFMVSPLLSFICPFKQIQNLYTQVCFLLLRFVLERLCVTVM
# How it was run: as §1
# ETV2 = target: T10, ETV2 (Homo sapiens, UniProt O00321 1-342); details: protein: recombinant; tags: N-terminal GST; dsDNA, one strand shown
# T10 sequence: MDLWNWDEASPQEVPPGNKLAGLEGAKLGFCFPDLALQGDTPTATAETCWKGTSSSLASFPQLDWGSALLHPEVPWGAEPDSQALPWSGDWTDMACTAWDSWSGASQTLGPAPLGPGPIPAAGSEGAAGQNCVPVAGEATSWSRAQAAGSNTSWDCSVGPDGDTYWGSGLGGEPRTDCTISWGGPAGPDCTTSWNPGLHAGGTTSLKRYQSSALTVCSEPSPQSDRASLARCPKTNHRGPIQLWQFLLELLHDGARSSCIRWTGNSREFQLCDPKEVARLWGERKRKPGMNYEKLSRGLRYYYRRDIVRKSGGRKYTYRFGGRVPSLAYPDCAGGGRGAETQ
# How it was run: as §1
# ELF3 = target: T11, ELF3 (Homo sapiens, UniProt P78545 1-371); details: protein: recombinant; tags: N-terminal GST; dsDNA, one strand shown
# T11 sequence: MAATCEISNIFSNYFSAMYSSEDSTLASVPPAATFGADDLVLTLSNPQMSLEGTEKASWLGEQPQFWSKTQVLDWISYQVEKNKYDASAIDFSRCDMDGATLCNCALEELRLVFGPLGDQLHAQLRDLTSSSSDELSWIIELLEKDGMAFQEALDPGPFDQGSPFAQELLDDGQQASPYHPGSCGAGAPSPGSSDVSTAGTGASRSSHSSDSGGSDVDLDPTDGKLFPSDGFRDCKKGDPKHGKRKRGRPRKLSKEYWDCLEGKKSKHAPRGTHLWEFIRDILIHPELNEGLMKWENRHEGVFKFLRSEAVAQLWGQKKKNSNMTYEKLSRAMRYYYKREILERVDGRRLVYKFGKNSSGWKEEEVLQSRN
# How it was run: as §1
# CRX = CRX (Homo sapiens, UniProt O43186 1-299); details: protein: recombinant; tags: N-terminal GST; dsDNA, one strand shown
# How it was run: as §1
# ETV1 = ETV1 (Homo sapiens, UniProt P50549 1-477); details: protein: recombinant; tags: N-terminal GST; dsDNA, one strand shown
# How it was run: as §1
# Chain of ETV5 (P41161 whole entry): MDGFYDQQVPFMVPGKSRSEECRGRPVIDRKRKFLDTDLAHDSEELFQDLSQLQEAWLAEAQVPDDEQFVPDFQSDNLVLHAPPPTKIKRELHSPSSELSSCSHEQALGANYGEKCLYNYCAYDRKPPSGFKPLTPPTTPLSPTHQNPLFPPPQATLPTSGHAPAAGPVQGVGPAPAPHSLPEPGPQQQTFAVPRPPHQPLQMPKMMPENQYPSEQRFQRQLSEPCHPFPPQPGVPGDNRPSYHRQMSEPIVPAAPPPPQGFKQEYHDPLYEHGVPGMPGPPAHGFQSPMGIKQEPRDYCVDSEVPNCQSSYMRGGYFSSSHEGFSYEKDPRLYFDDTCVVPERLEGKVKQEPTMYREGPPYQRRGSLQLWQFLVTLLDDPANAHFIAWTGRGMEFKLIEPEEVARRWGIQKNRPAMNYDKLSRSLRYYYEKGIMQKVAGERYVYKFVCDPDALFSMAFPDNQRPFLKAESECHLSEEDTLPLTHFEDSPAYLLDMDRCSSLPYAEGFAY
# Chain of ETV1 (P50549 whole entry): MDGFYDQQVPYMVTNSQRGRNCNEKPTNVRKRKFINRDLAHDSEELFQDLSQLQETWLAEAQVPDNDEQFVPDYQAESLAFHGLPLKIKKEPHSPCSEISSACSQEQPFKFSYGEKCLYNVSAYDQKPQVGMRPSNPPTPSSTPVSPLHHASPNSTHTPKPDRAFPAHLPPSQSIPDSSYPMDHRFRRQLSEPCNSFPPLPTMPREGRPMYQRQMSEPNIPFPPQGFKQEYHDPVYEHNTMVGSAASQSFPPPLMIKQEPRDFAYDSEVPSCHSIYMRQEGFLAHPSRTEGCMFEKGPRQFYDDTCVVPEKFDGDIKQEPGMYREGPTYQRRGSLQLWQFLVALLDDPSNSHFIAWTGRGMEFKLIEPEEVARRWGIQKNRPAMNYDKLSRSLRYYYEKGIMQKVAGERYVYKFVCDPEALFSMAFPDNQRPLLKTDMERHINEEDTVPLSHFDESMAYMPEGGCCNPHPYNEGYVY
# Chain of HSF1 (Q00613 whole entry): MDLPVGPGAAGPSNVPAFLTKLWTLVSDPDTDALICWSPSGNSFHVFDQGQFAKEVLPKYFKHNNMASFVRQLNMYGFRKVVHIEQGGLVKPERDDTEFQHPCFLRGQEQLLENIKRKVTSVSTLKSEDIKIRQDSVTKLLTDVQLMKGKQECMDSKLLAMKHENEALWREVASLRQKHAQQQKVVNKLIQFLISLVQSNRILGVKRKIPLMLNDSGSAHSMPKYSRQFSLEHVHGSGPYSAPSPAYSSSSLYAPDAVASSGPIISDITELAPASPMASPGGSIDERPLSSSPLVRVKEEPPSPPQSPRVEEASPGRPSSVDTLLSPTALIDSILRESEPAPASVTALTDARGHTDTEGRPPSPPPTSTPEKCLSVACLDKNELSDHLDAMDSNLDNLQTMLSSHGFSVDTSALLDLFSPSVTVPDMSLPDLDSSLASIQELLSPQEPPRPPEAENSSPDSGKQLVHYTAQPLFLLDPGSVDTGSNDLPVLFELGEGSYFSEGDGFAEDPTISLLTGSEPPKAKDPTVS
# Chain of ELF1 (P32519 whole entry): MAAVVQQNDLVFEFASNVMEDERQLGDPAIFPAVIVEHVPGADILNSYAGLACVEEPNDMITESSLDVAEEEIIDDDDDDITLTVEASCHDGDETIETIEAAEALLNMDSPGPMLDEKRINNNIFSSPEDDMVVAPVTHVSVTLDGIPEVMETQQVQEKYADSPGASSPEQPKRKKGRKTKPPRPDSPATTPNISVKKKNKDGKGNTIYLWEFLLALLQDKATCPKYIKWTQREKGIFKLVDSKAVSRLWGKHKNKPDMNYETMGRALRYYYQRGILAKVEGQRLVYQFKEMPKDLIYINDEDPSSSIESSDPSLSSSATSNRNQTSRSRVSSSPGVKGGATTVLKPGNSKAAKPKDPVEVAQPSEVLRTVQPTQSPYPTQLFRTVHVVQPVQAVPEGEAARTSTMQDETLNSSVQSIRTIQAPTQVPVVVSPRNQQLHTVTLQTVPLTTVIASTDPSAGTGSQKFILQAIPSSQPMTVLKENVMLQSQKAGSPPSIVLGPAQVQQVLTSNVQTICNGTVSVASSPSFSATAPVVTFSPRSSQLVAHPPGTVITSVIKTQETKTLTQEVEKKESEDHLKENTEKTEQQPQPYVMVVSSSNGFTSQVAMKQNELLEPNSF
# Chain of ELF4 (Q99607 whole entry): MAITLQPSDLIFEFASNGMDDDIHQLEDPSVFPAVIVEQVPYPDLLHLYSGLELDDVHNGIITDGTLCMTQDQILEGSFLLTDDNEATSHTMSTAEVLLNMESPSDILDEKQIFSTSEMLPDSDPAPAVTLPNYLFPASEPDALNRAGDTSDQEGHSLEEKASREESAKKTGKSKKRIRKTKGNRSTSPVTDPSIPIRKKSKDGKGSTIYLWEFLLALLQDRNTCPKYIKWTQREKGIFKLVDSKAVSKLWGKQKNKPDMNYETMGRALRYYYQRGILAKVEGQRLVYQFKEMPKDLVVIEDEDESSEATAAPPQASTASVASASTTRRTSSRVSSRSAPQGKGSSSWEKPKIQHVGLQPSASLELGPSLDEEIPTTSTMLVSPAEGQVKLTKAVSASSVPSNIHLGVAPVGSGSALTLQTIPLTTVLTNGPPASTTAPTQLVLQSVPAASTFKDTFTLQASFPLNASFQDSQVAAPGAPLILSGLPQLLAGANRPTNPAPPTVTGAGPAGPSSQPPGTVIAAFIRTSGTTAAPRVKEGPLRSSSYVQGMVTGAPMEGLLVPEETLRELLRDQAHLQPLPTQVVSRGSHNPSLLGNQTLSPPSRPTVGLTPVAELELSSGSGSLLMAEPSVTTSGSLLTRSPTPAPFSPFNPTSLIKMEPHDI
# Chain of CRX (O43186 whole entry): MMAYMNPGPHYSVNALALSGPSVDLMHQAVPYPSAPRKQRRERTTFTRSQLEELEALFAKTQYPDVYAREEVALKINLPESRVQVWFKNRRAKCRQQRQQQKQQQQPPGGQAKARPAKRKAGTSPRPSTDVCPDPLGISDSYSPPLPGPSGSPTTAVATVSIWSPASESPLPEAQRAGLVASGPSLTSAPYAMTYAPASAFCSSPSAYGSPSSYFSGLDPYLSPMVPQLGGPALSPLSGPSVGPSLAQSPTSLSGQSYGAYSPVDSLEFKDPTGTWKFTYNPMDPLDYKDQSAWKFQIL
# Chain of SPIB (Q01892 whole entry): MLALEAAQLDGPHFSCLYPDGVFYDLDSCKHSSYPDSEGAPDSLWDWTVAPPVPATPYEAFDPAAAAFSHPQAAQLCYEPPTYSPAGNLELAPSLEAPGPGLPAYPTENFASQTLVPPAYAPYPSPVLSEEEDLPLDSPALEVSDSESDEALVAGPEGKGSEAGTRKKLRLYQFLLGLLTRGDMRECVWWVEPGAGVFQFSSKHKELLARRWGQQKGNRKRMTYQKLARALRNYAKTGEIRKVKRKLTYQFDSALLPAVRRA
sequence,measurement,setting,value
GGCCTA,binding signal,FLI1,"1.15 fold enrichment (6-mer frequency, TF over GST control)"
same,binding signal,ELK1,"1.22 fold enrichment (6-mer frequency, TF over GST control)"
same,binding signal,GABPA,"1.31 fold enrichment (6-mer frequency, TF over GST control)"
same,binding signal,ERG,"1.37 fold enrichment (6-mer frequency, TF over GST control)"
same,binding signal,ELF1,"1.3 fold enrichment (6-mer frequency, TF over GST control)"
same,binding signal,EHF,"1.23 fold enrichment (6-mer frequency, TF over GST control)"
same,binding signal,SPI1,"1.03 fold enrichment (6-mer frequency, TF over GST control)"
same,binding signal,SPIB,"1.04 fold enrichment (6-mer frequency, TF over GST control)"
same,binding signal,ELK3,"1.1 fold enrichment (6-mer frequency, TF over GST control)"
same,binding signal,FEV,"1.19 fold enrichment (6-mer frequency, TF over GST control)"
same,binding signal,ETV5,"1.22 fold enrichment (6-mer frequency, TF over GST control)"
same,binding signal,HSF1,"1.33 fold enrichment (6-mer frequency, TF over GST control)"
same,binding signal,SPIC,"1.1 fold enrichment (6-mer frequency, TF over GST control)"
same,binding signal,ELF4,"1.25 fold enrichment (6-mer frequency, TF over GST control)"
same,binding signal,ELK4,"1.25 fold enrichment (6-mer frequency, TF over GST control)"
same,binding signal,ETV2,"1.14 fold enrichment (6-mer frequency, TF over GST control)"
same,binding signal,ELF3,"1.22 fold enrichment (6-mer frequency, TF over GST control)"
same,binding signal,CRX,"1.39 fold enrichment (6-mer frequency, TF over GST control)"
same,binding signal,ETV1,"1.2 fold enrichment (6-mer frequency, TF over GST control)"
